Structures can show the parent of a compound that is named as a salt. ± gives the standard deviation of the averaged measurements.

One assay concerns E. coli TESEC Mtb DapB. Put plainly: growth (OD600 after 10 h); higher = more growth (less inhibition). Particulars: arabinose induction (level): Low; compound 0.1 mM; raw OD600 reference: median of DMSO wells 0.227, cell-free background 0.041. As for the experimental part:
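TESEC E. coli strains in which the native enzyme is deleted and replaced by arabinose-inducible Mtb Asd, DapB, CysH or TrpD, each grown in its selective medium. Strains were screened against the Prestwick library at 0.1 mM and 1% DMSO in 384-well format at low and high arabinose induction. Growth is read as OD600 after 10 h in triplicate.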
As for `O=C(N/N=C/c1ccc([N+](=O)[O-])o1)c1ccc(O)cc1` [Nifuroxazide], the growth is 0.0557 ± 0.0021.

`COCCOC(=O)C1=C(C)NC(C)=C(C(=O)OC/C=C/c2ccccc2)C1c1cccc([N+](=O)[O-])c1` (stereo not drawn) [Cilnidipine] gave a growth of 0.21 ± 0.025.

With `CCN(CC)CCOC(=O)c1ccc(N)cc1` [Procaine hydrochloride], the growth was 0.251 ± 0.046.

In turn, `COc1cccc(N(C)C(=S)Oc2ccc3c(c2)CCCC3)n1` [Liranaftate] displayed a growth of 0.224 ± 0.0065.

Take `CC(C)(Sc1cc(C(C)(C)C)c(O)c(C(C)(C)C)c1)Sc1cc(C(C)(C)C)c(O)c(C(C)(C)C)c1` [Probucol]: the growth worked out at 0.22 ± 0.016.

The compound `C[C@@H]1[C@H](O)[C@@H](C)/C=C/C=C/C=C/C=C/C=C/C=C/C=C/[C@H](O[C@@H]2O[C@H](C)[C@@H](O)[C@H](N)[C@@H]2O)C[C@@H]2O[C@](O)(C[C@@H](O)C[C@@H](O)[C@H](O)CC[C@@H](O)C[C@@H](O)CC(=O)O[C@H]1C)C[C@H](O)[C@H]2C(=O)O` [Amphotericin B] yielded a growth of 0.237 ± 0.046.

In turn, `C[C@@H](O)[C@H]1C(=O)N2C(C(=O)O)=C(S[C@@H]3CN[C@H](C(=O)N(C)C)C3)[C@H](C)[C@H]12` [Meropenem] returned a growth of 0.169 ± 0.013.

On to `CC1CCc2cc(F)cc3c(=O)c(C(=O)O)cn1c23` (stereo not drawn) [Flumequine], for which the growth stood at 0.0692 ± 0.0075.

Consider `O=C1CC2(CCCC2)CC(=O)N1CCCCN1CCN(c2ncccn2)CC1` [Buspirone hydrochloride], for which the growth was determined as 0.226 ± 0.035.

`CC[C@]12CCCN3CCc4c(n(c5ccccc45)[C@@](O)(C(=O)OC)C1)[C@@H]32` [Vincamine] showed a growth of 0.266 ± 0.071.

Consider `N#CC(c1ccc(Cl)cc1)c1c(Cl)cc(-n2ncc(=O)[nH]c2=O)cc1Cl` (stereo not drawn) [Diclazuril], for which the growth turned out to be 0.0496 ± 0.0011.

Take `CCOC(=O)[C@H](CCc1ccccc1)N[C@H]1CCc2ccccc2N(CC(=O)O)C1=O` [Benazepril HCl]: the growth came to 0.24 ± 0.038.

Turning to `C[C@H](CCC(=O)O)[C@H]1CC[C@H]2[C@@H]3[C@H](O)C[C@@H]4C[C@H](O)CC[C@]4(C)[C@H]3CC[C@]12C` [Chenodiol], the growth stood at 0.179 ± 0.0059.

`CC(=O)CC(c1ccccc1)c1c(O)c2ccccc2oc1=O` (stereo not drawn) [Warfarin] had a growth of 0.231 ± 0.021.

Compound `O=C1CN(/N=C/c2ccc(-c3ccc([N+](=O)[O-])cc3)o2)C(=O)N1` [Dantrolene sodium salt] yielded a growth of 0.231 ± 0.072.

In the case of `Nc1nc2c(ncn2COC(CO)CO)c(=O)[nH]1` [Ganciclovir], the growth worked out at 0.245 ± 0.013.

The compound `Cc1ccc(C(=O)c2cc(O)c(O)c([N+](=O)[O-])c2)cc1` [Tolcapone] returned a growth of 0.0557 ± 0.0019.

In turn, `Fc1ccc([C@@H]2CCNC[C@H]2COc2ccc3c(c2)OCO3)cc1` [Paroxetine Hydrochloride] came in with a growth of 0.178 ± 0.0082.

The compound `COc1ccc(CN2CCN(C(c3ccc(F)cc3)c3ccc(F)cc3)CC2)c(OC)c1OC` [Lomerizine hydrochloride] showed a growth of 0.0956 ± 0.013.

With `C[C@@H]1C[C@H]2[C@@H]3CCC4=CC(=O)C=C[C@]4(C)[C@@]3(Cl)[C@@H](O)C[C@]2(C)[C@@]1(OC(=O)c1ccco1)C(=O)CCl` [Mometasone furoate], the growth amounted to 0.212 ± 0.06.

`Cc1cccc(Nc2ccncc2S(=O)(=O)NC(=O)NC(C)C)c1` [Torsemide]: the growth was 0.26 ± 0.019.

`COc1nc(C)nc(Cl)c1NC1=NCCN1` [Moxonidine]: the growth came to 0.254 ± 0.017.

The compound `NC(=O)c1cccnc1` [Nicotinamide] registered a growth of 0.258 ± 0.043.

For `NCCCC(O)(P(=O)(O)O)P(=O)(O)O` [Alendronate sodium], the growth was found to be 0.227 ± 0.019.

In turn, `NNC(=O)c1ccncc1` [Isoniazid] showed a growth of 0.242 ± 0.052.

The compound `CC(C)OC(=O)C(C)(C)Oc1ccc(C(=O)c2ccc(Cl)cc2)cc1` [Fenofibrate] yielded a growth of 0.215 ± 0.037.

`CCC[C@@H]1C[C@@H](C(=O)N[C@@H]([C@H]2O[C@H](SC)[C@H](O)[C@@H](O)[C@H]2O)[C@@H](C)O)N(C)C1` [Lincomycin hydrochloride] registered a growth of 0.179 ± 0.043.

As for `CS(=O)(=O)OCCCCOS(C)(=O)=O` [Busulfan], the growth turned out to be 0.286 ± 0.024.

`CC[C@H]1OC(=O)C[C@@H](O)[C@H](C)[C@@H](O[C@@H]2O[C@H](C)[C@@H](O[C@H]3C[C@@](C)(O)[C@@H](O)[C@H](C)O3)[C@H](N(C)C)[C@H]2O)[C@@H](CC=O)C[C@@H](C)C(=O)/C=C/C(C)=C/[C@@H]1CO[C@@H]1O[C@H](C)[C@@H](O)[C@@H](OC)[C@H]1OC` [Tylosin] gave a growth of 0.0754 ± 0.0056.

For a further assay, the system named is E. coli TESEC Alr+ wild-type control. The description is as above. The following applies: compound 0.1 mM; raw OD600 reference: median of DMSO wells 0.49, cell-free background 0.052. The protocol: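 TESEC Mtb Alr E. coli (ΔaraC ΔtolC ΔentC Δalr ΔdadX, arabinose-inducible Mtb Alr) or the Alr+ wild-type control strain, grown in defined M9-fructose medium without D-alanine in 96-well plates with Prestwick library compounds at 0.1 mM and 1% DMSO. Low Alr induction is 0.1 µM arabinose and high induction is 10 mM arabinose.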
On to `CC(=O)Oc1cccc2c1C(=O)c1c(OC(C)=O)cc(C(=O)O)cc1C2=O` [Diacerein], for which the growth is 0.087 ± 0.0013.

Compound `COc1ccc(-c2cc(=S)ss2)cc1` [Anethole-trithione] came in with a growth of 0.616 ± 0.027.

`O=C(O)Cc1ccccc1Nc1c(Cl)cccc1Cl` [Diclofenac sodium] displayed a growth of 0.436 ± 0.0056.

`CCN1CCC[C@H]1CNC(=O)c1c(O)c(Cl)cc(Cl)c1OC` [Raclopride] had a growth of 0.391 ± 0.075.

On to `COc1ccc(C[C@@H]2c3cc(OC)c(OC)cc3CC[N@+]2(C)CCC(=O)OCCCCCOC(=O)CC[N@@+]2(C)CCc3cc(OC)c(OC)cc3[C@H]2Cc2ccc(OC)c(OC)c2)cc1OC` [Cisatracurium besylate], for which the growth came to 0.497 ± 0.054.

`CN(C)CCOC(=O)C(c1ccccc1)C1(O)CCCC1` (stereo not drawn) [Cyclopentolate hydrochloride]: the growth worked out at 0.54 ± 0.099.

`CCCCOc1ccc(C(=O)CCN2CCCCC2)cc1` [Dyclonine hydrochloride] returned a growth of 0.449 ± 0.034.

As to `CC[C@H]1OC(=O)[C@H](C)[C@@H](O[C@H]2C[C@@](C)(OC)[C@@H](O)[C@H](C)O2)[C@H](C)[C@@H](O[C@@H]2O[C@H](C)C[C@H](N(C)C)[C@H]2O)[C@](C)(O)C[C@@H](C)/C(=N\OCOCCOC)[C@H](C)[C@@H](O)[C@]1(C)O` [Roxithromycin], the growth was determined as 0.05257 ± 0.00029.

Consider `CCOC(=O)O[C@]1(C(=O)OCCl)CC[C@H]2[C@@H]3CCC4=CC(=O)C=C[C@]4(C)[C@H]3[C@@H](O)C[C@@]21C` [Loteprednol etabonate], for which the growth is 0.473 ± 0.12.

In turn, `c1ccc2c(CC3=NCCN3)cccc2c1` [Naphazoline hydrochloride] had a growth of 0.549 ± 0.075.

In turn, `O=C(N/N=C/c1ccc([N+](=O)[O-])o1)c1ccc(O)cc1` [Nifuroxazide] yielded a growth of 0.0581 ± 0.0039.

Take `COCCOC(=O)C1=C(C)NC(C)=C(C(=O)OC/C=C/c2ccccc2)C1c1cccc([N+](=O)[O-])c1` (stereo not drawn) [Cilnidipine]: the growth was 0.518 ± 0.028.

`CCN(CC)CCOC(=O)c1ccc(N)cc1` [Procaine hydrochloride] registered a growth of 0.52 ± 0.05.

As for `COc1cccc(N(C)C(=S)Oc2ccc3c(c2)CCCC3)n1` [Liranaftate], the growth was 0.385 ± 0.0054.

The compound `CC(C)(Sc1cc(C(C)(C)C)c(O)c(C(C)(C)C)c1)Sc1cc(C(C)(C)C)c(O)c(C(C)(C)C)c1` [Probucol] registered a growth of 0.583 ± 0.039.

Compound `C[C@@H]1[C@H](O)[C@@H](C)/C=C/C=C/C=C/C=C/C=C/C=C/C=C/[C@H](O[C@@H]2O[C@H](C)[C@@H](O)[C@H](N)[C@@H]2O)C[C@@H]2O[C@](O)(C[C@@H](O)C[C@@H](O)[C@H](O)CC[C@@H](O)C[C@@H](O)CC(=O)O[C@H]1C)C[C@H](O)[C@H]2C(=O)O` [Amphotericin B] gave a growth of 0.532 ± 0.087.

Compound `C[C@@H](O)[C@H]1C(=O)N2C(C(=O)O)=C(S[C@@H]3CN[C@H](C(=O)N(C)C)C3)[C@H](C)[C@H]12` [Meropenem] came in with a growth of 0.0604 ± 0.0014.

The compound `CC1CCc2cc(F)cc3c(=O)c(C(=O)O)cn1c23` (stereo not drawn) [Flumequine] displayed a growth of 0.0527 ± 0.00046.

Regarding `O=C1CC2(CCCC2)CC(=O)N1CCCCN1CCN(c2ncccn2)CC1` [Buspirone hydrochloride], the growth was found to be 0.454 ± 0.019.

`CC[C@]12CCCN3CCc4c(n(c5ccccc45)[C@@](O)(C(=O)OC)C1)[C@@H]32` [Vincamine] had a growth of 0.503 ± 0.059.

`N#CC(c1ccc(Cl)cc1)c1c(Cl)cc(-n2ncc(=O)[nH]c2=O)cc1Cl` (stereo not drawn) [Diclazuril] gave a growth of 0.156 ± 0.17.

`CCOC(=O)[C@H](CCc1ccccc1)N[C@H]1CCc2ccccc2N(CC(=O)O)C1=O` [Benazepril HCl]: the growth was 0.559 ± 0.042.

As to `C[C@H](CCC(=O)O)[C@H]1CC[C@H]2[C@@H]3[C@H](O)C[C@@H]4C[C@H](O)CC[C@]4(C)[C@H]3CC[C@]12C` [Chenodiol], the growth turned out to be 0.439 ± 0.059.

In turn, `CC(=O)CC(c1ccccc1)c1c(O)c2ccccc2oc1=O` (stereo not drawn) [Warfarin] yielded a growth of 0.492 ± 0.081.

For `O=C1CN(/N=C/c2ccc(-c3ccc([N+](=O)[O-])cc3)o2)C(=O)N1` [Dantrolene sodium salt], the growth amounted to 0.446 ± 0.023.

On to `Nc1nc2c(ncn2COC(CO)CO)c(=O)[nH]1` [Ganciclovir], for which the growth was found to be 0.473 ± 0.057.

`Cc1ccc(C(=O)c2cc(O)c(O)c([N+](=O)[O-])c2)cc1` [Tolcapone] yielded a growth of 0.065 ± 0.0022.

Turning to `Fc1ccc([C@@H]2CCNC[C@H]2COc2ccc3c(c2)OCO3)cc1` [Paroxetine Hydrochloride], the growth came out at 0.444 ± 0.026.

Take `COc1ccc(CN2CCN(C(c3ccc(F)cc3)c3ccc(F)cc3)CC2)c(OC)c1OC` [Lomerizine hydrochloride]: the growth turned out to be 0.233 ± 0.0047.

In the case of `C[C@@H]1C[C@H]2[C@@H]3CCC4=CC(=O)C=C[C@]4(C)[C@@]3(Cl)[C@@H](O)C[C@]2(C)[C@@]1(OC(=O)c1ccco1)C(=O)CCl` [Mometasone furoate], the growth worked out at 0.498 ± 0.036.

`Cc1cccc(Nc2ccncc2S(=O)(=O)NC(=O)NC(C)C)c1` [Torsemide] displayed a growth of 0.477 ± 0.021.

As for `COc1nc(C)nc(Cl)c1NC1=NCCN1` [Moxonidine], the growth came to 0.567 ± 0.019.

Regarding `NC(=O)c1cccnc1` [Nicotinamide], the growth amounted to 0.509 ± 0.11.

Turning to `NCCCC(O)(P(=O)(O)O)P(=O)(O)O` [Alendronate sodium], the growth was 0.514 ± 0.051.

As for `NNC(=O)c1ccncc1` [Isoniazid], the growth is 0.458 ± 0.054.

Compound `CC(C)OC(=O)C(C)(C)Oc1ccc(C(=O)c2ccc(Cl)cc2)cc1` [Fenofibrate] displayed a growth of 0.469 ± 0.026.

For `CCC[C@@H]1C[C@@H](C(=O)N[C@@H]([C@H]2O[C@H](SC)[C@H](O)[C@@H](O)[C@H]2O)[C@@H](C)O)N(C)C1` [Lincomycin hydrochloride], the growth turned out to be 0.486 ± 0.057.

In turn, `CS(=O)(=O)OCCCCOS(C)(=O)=O` [Busulfan] gave a growth of 0.445 ± 0.033.

As for `CC[C@H]1OC(=O)C[C@@H](O)[C@H](C)[C@@H](O[C@@H]2O[C@H](C)[C@@H](O[C@H]3C[C@@](C)(O)[C@@H](O)[C@H](C)O3)[C@H](N(C)C)[C@H]2O)[C@@H](CC=O)C[C@@H](C)C(=O)/C=C/C(C)=C/[C@@H]1CO[C@@H]1O[C@H](C)[C@@H](O)[C@@H](OC)[C@H]1OC` [Tylosin], the growth was 0.0591 ± 0.00044.

Source of the values: the supplement of paper PMC9262897, “Low-cost anti-mycobacterial drug discovery using engineered E. coli” (Nature Communications, 2022).
